Values joined by “and” are separate entries in the source; they are usually repeats but may differ in a detail not shown here. Equal entries are not always repeated. Among all 420,000 compounds or so, about 50,000 (12%) were called active. About 26% were inconclusive and are not listed. Many of the other results were omitted from the sample, so actives are more common in it than they were. A number with no mark means an inactive call. Calls follow the shape of the dose curve; as a rule, active = well fitted inhibition curve with a large enough effect; inconclusive = small, poorly fitted or top-dose-only effect; inactive = flat fitted curve, though single readings scatter.
Test: qHTS for Inhibitors of human tyrosyl-DNA phosphodiesterase 1 (TDP1): qHTS in cells in presence of CPT; also: nearly all actives have a fitted effect of over 55% in size
Settings: chicken DT40 Tdp1-/-;hTDP1 cells + 20 nM CPT, ATP luminescence, 48 h; series mostly up to 46.2 µM; activity change, negative = growth inhibition: at the top concentration
Excerpt: Human tyrosyl-DNA phosphodiesterase 1 (TDP1) is a novel repair gene, and we propose to use it as a new target for anticancer drug development. TDP1 is not an essential protein, but under treatment with topoisomerase I poison (camptothecin: CPT), TDP1 works as a critical factor for cell survival. To directly identify novel TDP1 inhibitors active in a cellular environment, we have knocked-out the Tdp1 gene in chicken DT40 cells (Tdp1-/-) and generated a complemented counterpart cells that contains a stable transfection of the human TDP1 gene (Tdp1-/-;hTDP1 cells). For the primary screen, Tdp1-/-;hTDP1 cells will be exposed to small molecules in the presence or absence of CPT, and their growth kinetics will be evaluated after 48 hours by measuring ATP activity. […] The hit compounds will then be evaluated in the presence or absence of CPT using Tdp1-/- cells. […] In tertiary assays, biochemical gel-based assays will be used to assess whether the hit compounds specifically target TDP1. To this end, we have screened this cell line against the MLSMR in two primary screens. In one screen we add CPT and in the other we screen in the absence of CPT; this AID represents the screen where CPT was present. NIH Chemical Genomics Center [NCGC] NIH Molecular Libraries Probe Centers Network [MLPCN] MLPCN Grant: MH095538 Assay Submitter (PI): Yves Pommier, NCI
DT40-hTDP1 cells with 20 nM Camptothecin (add 20 microL of 1 mM CPT stock in 1 L of cell culture medium) were dispensed at 400 cells/5microL/well in tissue culture treated 1536-well white wall/solid bottom assay plates (Greiner Bio-One North America, NC, U.S.A.) using a Multidrop Combi 8 channel dispenser (Thermo Fisher, Waltham, MA, USA). 23 nL compounds and controls were transferred using the pin tool (Kalypsys, San Diego, CA, USA) to the assay plates. The assay plates were then incubated at 37 masculineC for a minimum 48 hr. Three microL of Cell Titer Glo solution was added to the plates and incubated at RT in dark for 30 min. Luminescence was read using ViewLux (Perkin Elmer) with 1 sec exposure slow speed, high gain and 2x binning.
% is scaled to controls: 0 for no effect and ±100 for the full control effect; potency is read from the fitted curve at half-maximal effect.

Compound	activity change, negative = growth inhibition [%]	Potency
CC(=O)c1cnc(SCCN2C(=O)c3ccccc3C2=O)nc1C	-0.72	
COCCN1C(=O)N[C@@H](CCc2ccccc2)[C@H](C(C)=O)[C@H]1C	-26.2	
CCC(=O)c1ccc(OC(=O)/C=C/c2cc(OC)c(OC)c(OC)c2)cc1	2.38	
Cc1c(NC(=O)Nc2cccc([N+](=O)[O-])c2)c(=O)n(-c2ccccc2)n1C	17.6	
COc1ccc(NC(=O)c2ccc3oc(=O)c(S(=O)(=O)c4ccc(F)cc4)cc3c2)c(OC)c1	0.795	
NC(=O)COc1ccc(C23CC4CC(CC(C4)C2)C3)cc1	-20.8	
CS(=O)(=O)c1ccccc1C(=O)Nc1ccc2sccc2c1	-0.774	
O=C(NC1CCCC1)C(c1ccco1)N(C(=O)c1csnn1)c1ccccc1 (stereo not given)	-3.07	
COCCNC(=O)c1cc(-c2cccc(Cl)c2)on1	4.91	
FC(F)(F)c1nnc2ccc(N3CCN(c4ccccc4)CC3)nn12	-0.987	
Cc1ccc(SCC(=O)Nc2nncs2)cc1	-23.3	
Cc1nn(Cc2ccccc2)c(C)c1C(=O)NCCN1C(=O)S/C(=C\c2ccc(F)cc2)C1=O		16.4 µM (active)
Cc1cnc(C(=O)Oc2cccc(Cl)c2Cl)cn1	3.5	
COc1ccc(C2=NN(C(=O)CCC(=O)O)C(c3cccs3)C2)cc1OC (stereo not given)	16	
CCOC(=O)c1ccccc1NS(=O)(=O)c1c(C)nc2sccn2c1=O	-6.93	
COc1ccc(NC(=O)c2ccc3nc(CCc4ccccc4)oc3c2)c(OC)c1	-26.7	
CNc1ccc(-c2nc(-c3ccccc3C)no2)cc1[N+](=O)[O-]	-4.91	
O=C(c1ccco1)N1CCC2(CC1)CCN(c1ncccn1)CC2	-25.7	
C=CCN(CC=C)C(=O)COC(=O)c1n[nH]c2ccccc12	-1.43	
Cn1c2ccccc2c(=O)c2c(=O)n(Cc3ccco3)c(COc3ccccc3)nc21		18.4 µM (active)
Cc1cc2c(cc1C)NC1(C[C@H]3CCC(=O)N4CC[C@@H](C1)[C@@H]34)C(=NC(C)(C)CC(C)(C)C)N2 (stereo not given in full)		20.6 µM (active)
COc1ccnc2c1c(=O)n(Cc1cccc(F)c1)c(=O)n2C	-11.8	
CCc1ccccc1NC(=O)c1cnn(-c2ccc(F)cc2)c1C1CCNCC1	3.96	
Cc1cc2c(cc1C)C(c1cccc(OC(C)C)c1)CC(=O)N2 (stereo not given)		16.4 µM (active)
COC(=O)c1cc(C(=O)N(Cc2ccccc2)c2ccccn2)cc([N+](=O)[O-])c1	1.49	

Compound	activity change, negative = growth inhibition [%]	Potency
CCOc1ccc(/C=N/Nc2nncc(-c3ccccc3)n2)cc1OC		16.4 µM (active)
C=CCn1c(=O)c(C(=O)Nc2ncccc2O)c(O)c2ccccc21	20.6	
CCOc1ccc(S(=O)(=O)NCCC(=O)NCC(C)(C)N2CCOCC2)cc1	5.12	
Cc1cc2c(cc3c(SCc4nc(-c5ccccc5)oc4C)nnc(C)n32)o1		16.4 µM (active)
O=C(CCn1c(=O)c2ccccc2n(Cc2ccc(Cl)cc2)c1=O)NCc1ccc2c(c1)OCO2	-29.2	
COc1cc(/C=C/C(=O)OCC(=O)NC2CC2)cc(OC)c1OC	4.67	
CCNC(=O)COc1cc(C)c(Br)c(C)c1	-8.79	
COc1ccc(NC(=O)C2CCC(CNC(=O)[C@@H]3Cc4ccccc4CN3)CC2)cc1 (stereo not given in full)	-7.72	
O=C(CSc1nc(-c2ccco2)cc(C(F)(F)F)n1)N1CCc2ccccc2C1	-27.6	
Cc1ccc(C(=O)N/C(=C/c2cccnc2)C(=O)O)cc1	1.55	
Cc1[nH]c2ccccc2c1C(=O)C(=O)NCc1nnnn1-c1cccc(F)c1	-21.2	
O=C(/C=C/c1ccccc1[N+](=O)[O-])OCC(=O)N1CCCC1	-21.3	
Cc1ccc(NC(=O)C2CCCN2S(=O)(=O)c2cccc3cccnc23)c(C)c1 (stereo not given)		23.1 µM (active) and 16.4 µM (active)
Cc1ccccc1OS(=O)(=O)c1cccc([N+](=O)[O-])c1	-23.5	
Cc1n[nH]c(C)c1S(=O)(=O)N1CCCC(C(=O)Nc2ccc(Br)cc2)C1 (stereo not given)	-20.2	
Nc1c(N(CCCO)C(=O)C2CCCC2)c(=O)[nH]c(=O)n1Cc1ccccc1	-20.6	
Cc1cc2c3ccccc3[nH]c(=O)n2n1	-12	
NC(N)=Nc1nc(-c2ccccc2)c2cc(Cl)ccc2n1		16.4 µM (active)
CCn1cc(NC(=O)Nc2ccc(OC)c(OC)c2)c(C(N)=O)n1	11.3	
COc1cc2c(cc1OC)[C@@H](Cc1cc(OC)c(OC)c(OC)c1)[N+](C)(CCCOC(=O)CC/C=C/CCC(=O)OCCC[N+]1(C)CCc3cc(OC)c(OC)cc3[C@H]1Cc1cc(OC)c(OC)c(OC)c1)CC2 (stereo not given in full)		inactive
Cc1nc2nc(C)c(CCC(=O)N3CCN(c4ccccc4)CC3)c(C)n2n1	-0.967	
O=C(COc1ccc2c(c1)CCC2)N1CCN(c2ccc(F)cc2)CC1		inactive
Cc1ccc(S(=O)(=O)N(Cc2ccccc2)c2ccccn2)cc1[N+](=O)[O-]	6.32	
Cc1ccc(-c2cn3c(n2)sc2cc(C(=O)NCc4cccs4)ccc23)c(C)c1		23.1 µM (active)
O=S(=O)(Nc1ccc(Cl)cn1)c1cnc(Cl)c(Br)c1	-18.1	
